Out of some 310,000 compounds screened, about 14,000 (4.5%) showed an effect of 50% or more. The effect is printed as a negative number. The entries come from a sample that favours strong results as a whole.

This note sets out measurements from article PMC4336329 (PLoS ONE, 2015).
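Note: peak tail current of the secondary pulse compared with the same well before compound.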

For this assay, the target named is human ether-à-go-go-related gene (hERG) potassium channel (human, UniProt Q12809). As to the kind of experiment: primary screen, population patch clamp on CHO cells stably expressing hERG; higher = less effect of the substance.
human ether-à-go-go-related gene (hERG) potassium channel, sequence (Q12809 whole entry, looked up): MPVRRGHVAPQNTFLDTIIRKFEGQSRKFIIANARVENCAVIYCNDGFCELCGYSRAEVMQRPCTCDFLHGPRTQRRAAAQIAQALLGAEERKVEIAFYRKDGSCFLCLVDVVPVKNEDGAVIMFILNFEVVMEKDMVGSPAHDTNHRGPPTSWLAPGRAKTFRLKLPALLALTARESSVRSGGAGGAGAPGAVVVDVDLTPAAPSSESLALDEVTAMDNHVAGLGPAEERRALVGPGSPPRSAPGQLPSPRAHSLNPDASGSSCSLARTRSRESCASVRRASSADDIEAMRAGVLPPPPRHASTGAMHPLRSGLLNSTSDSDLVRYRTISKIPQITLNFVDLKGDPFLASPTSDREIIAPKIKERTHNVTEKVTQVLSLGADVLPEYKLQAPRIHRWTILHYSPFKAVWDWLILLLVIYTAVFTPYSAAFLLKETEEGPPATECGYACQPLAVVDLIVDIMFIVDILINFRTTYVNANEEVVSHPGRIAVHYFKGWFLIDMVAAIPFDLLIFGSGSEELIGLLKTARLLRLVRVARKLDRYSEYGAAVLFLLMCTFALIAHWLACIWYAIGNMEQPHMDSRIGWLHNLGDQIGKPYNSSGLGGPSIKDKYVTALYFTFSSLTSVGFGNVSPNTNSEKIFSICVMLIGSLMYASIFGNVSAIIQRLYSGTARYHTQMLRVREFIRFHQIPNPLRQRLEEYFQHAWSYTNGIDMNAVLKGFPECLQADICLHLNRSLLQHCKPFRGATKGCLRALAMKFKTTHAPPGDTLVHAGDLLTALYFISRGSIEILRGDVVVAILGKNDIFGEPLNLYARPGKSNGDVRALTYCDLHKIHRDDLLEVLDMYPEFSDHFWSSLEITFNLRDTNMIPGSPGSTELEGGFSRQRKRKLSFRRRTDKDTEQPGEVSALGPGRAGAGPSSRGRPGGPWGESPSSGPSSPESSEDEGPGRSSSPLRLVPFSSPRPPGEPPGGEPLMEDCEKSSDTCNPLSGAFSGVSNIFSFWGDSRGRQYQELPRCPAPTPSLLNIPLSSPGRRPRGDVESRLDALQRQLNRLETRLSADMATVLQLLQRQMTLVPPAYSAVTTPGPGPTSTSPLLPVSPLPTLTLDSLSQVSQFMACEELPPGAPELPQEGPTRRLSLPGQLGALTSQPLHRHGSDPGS
For `O=S(=O)(Nc1ccc(Br)cc1)c1cccc2nonc12`, the “hERG current change (%, negative = inhibition) at 10uM” value is listed as 5.71%.
For `CNC(=S)N1CCn2cccc2C1c1cccnc1` (stereo not drawn), the “hERG current change (%, negative = inhibition) at 10uM” value was 6.45%.
To `COC(=O)C1=C(C)N(Cc2ccccc2)C(=NCc2ccccc2)N[C@H]1c1cccc(F)c1` belongs -11.5%.
On to `CC(=O)c1ccc(NC(=O)N2CCN(c3ccc(C)cc3)C(C)C2)cc1` (stereo not drawn), for which the “hERG current change (%, negative = inhibition) at 10uM” value was -19.6%.
Take `CCCc1cc(=O)[nH]c(SCC(=O)c2c(N)n(C3CC3)c(=O)[nH]c2=O)n1`: the “hERG current change (%, negative = inhibition) at 10uM” value came out at 6.85%.
In the case of `CN(C)CCC1Sc2ccccc2Oc2ccccc21.O=C(O)C(=O)O` (stereo not drawn), the “hERG current change (%, negative = inhibition) at 10uM” value is on record as -24.8%.
Take `O=C(Nc1cccc(-c2cccc(Cl)c2)c1)C1CCN(Cc2ccc(CO)o2)CC1`: the “hERG current change (%, negative = inhibition) at 10uM” value is on record as -68%.
Regarding `CCC(=O)N1CCN(c2c(Cl)cccc2[N+](=O)[O-])CC1`, the “hERG current change (%, negative = inhibition) at 10uM” value was -13.5%.
Take `COc1cc(-c2nc(=S)[nH][nH]2)cc(OC)c1OC`: the “hERG current change (%, negative = inhibition) at 10uM” value turned out to be 5.94%.
As for `Cc1cc(C)n(-c2cc(N3CCN(C(=O)c4cccc(F)c4)CC3)ccc2[N+](=O)[O-])n1`, the “hERG current change (%, negative = inhibition) at 10uM” value is on record as -67.9%.
As for `CCc1ccc(NC(=O)NCC2CCN(Cc3cccc(Cl)c3)CC2)cc1`, the “hERG current change (%, negative = inhibition) at 10uM” value is recorded as -82.9%.
On to `O=C(Cc1ccccc1)NCC(=O)N1CCN(c2ccccc2)CC1`, for which the “hERG current change (%, negative = inhibition) at 10uM” value is 5.93%.
Take `Nc1nc2ccc(C(=O)Nc3ccccc3)cc2s1`: the “hERG current change (%, negative = inhibition) at 10uM” value was 7.6%.
Consider `C/C(=N\NC(=O)CNC(=O)C1COc2ccccc2O1)c1ccc(Cl)cc1` (stereo not drawn), for which the “hERG current change (%, negative = inhibition) at 10uM” value came out at -17.6%.
Regarding `Cc1ccc(S(=O)(=O)N2CCN(CC(=O)N/N=C\c3cccnc3)CC2)cc1`, the “hERG current change (%, negative = inhibition) at 10uM” value was 0.297%.
Consider `COc1ccc(F)cc1C(=O)C1CCCN(C(=O)c2ccc(C(C)=O)s2)C1` (stereo not drawn), for which the “hERG current change (%, negative = inhibition) at 10uM” value is -4.71%.
On to `Cc1ccc(CN2CCN(C3CCCC3)C(CCO)C2)s1` (stereo not drawn), for which the “hERG current change (%, negative = inhibition) at 10uM” value is given as -22.4%.
`CCOC(=O)c1cc2c(=O)n3ccccc3nc2n(CCCOC)c1=NC(=O)c1ccncc1`: the “hERG current change (%, negative = inhibition) at 10uM” value was -87.3%.
`Cc1ccc(S(=O)(=O)NC2CC3CCC2C3)cc1` (stereo not drawn): the “hERG current change (%, negative = inhibition) at 10uM” value is given as -1.07%.
Regarding `Cc1cccc(/C=N/NC(=O)c2cccc(NC(=O)c3ccccc3)c2)n1`, the “hERG current change (%, negative = inhibition) at 10uM” value was 0.172%.
Regarding `Cc1cccc(N(C(=O)Cc2cccs2)C(C(=O)NC2CCCC2)c2ccncc2)c1` (stereo not drawn), the “hERG current change (%, negative = inhibition) at 10uM” value amounted to 8.83%.
With `CCC(C(=O)Nc1ccccc1OC)n1c(C(=O)OC)cc2ccsc21` (stereo not drawn), the “hERG current change (%, negative = inhibition) at 10uM” value is listed as -11.3%.
Turning to `Cc1cc(C(=O)Nc2c(C)nn(Cc3ccccc3)c2C)on1`, the “hERG current change (%, negative = inhibition) at 10uM” value was 1.26%.
With `Cl.N=c1sccn1CC(=O)Nc1ccc(S(N)(=O)=O)cc1`, the “hERG current change (%, negative = inhibition) at 10uM” value is on record as 18.2%.
Take `COc1ccc(C(=O)N2CCN(c3ccccn3)CC2)cc1[N+](=O)[O-]`: the “hERG current change (%, negative = inhibition) at 10uM” value is listed as -14.9%.
To `O=C(/C=C/c1ccccc1Cl)Nc1ccc(-c2nnc3n2CCCCC3)cc1` belongs -6.47%; to `CCOC(=O)c1cccc(OCC(O)CNCCOc2ccccc2F)c1` (stereo not drawn), -63%; to `Cc1cc(C)n(-c2ccc(C(=O)N3CCC(CO)(Cc4ccccc4)CC3)cc2)n1`, 9.21%.
The value for `CCOCCn1c(SC(C)C(C)=O)nc2c1c(=O)[nH]c(=O)n2C` (stereo not drawn) was -42.8%.
Take `Cc1cnc(C(=O)N2CCCC(N3CCN(c4cccc(C(F)(F)F)c4)CC3)C2)cn1` (stereo not drawn): the “hERG current change (%, negative = inhibition) at 10uM” value is -39.7%.
Take `NC(=O)c1cnn2c(-c3cccc(C(F)(F)F)c3)ccnc12`: the “hERG current change (%, negative = inhibition) at 10uM” value is -2.33%.
In the case of `Cc1ccc(N2C(=O)CSC2c2cccnc2)cc1F` (stereo not drawn), the “hERG current change (%, negative = inhibition) at 10uM” value was 5.77%.
`CN1CCCC(CC2c3ccccc3Sc3ccccc32)C1.Cl.O` (stereo not drawn): the “hERG current change (%, negative = inhibition) at 10uM” value was -52.9%.
As for `Cc1ccnc(SCC(=O)N2CCN(c3cccc(Cl)c3)CC2)n1`, the “hERG current change (%, negative = inhibition) at 10uM” value came out at -25.2%.
`COC(=O)C1=C(C)N=c2s/c(=C/c3cccs3)c(=O)n2C1c1cccs1` (stereo not drawn): the “hERG current change (%, negative = inhibition) at 10uM” value is -7.35%.
As for `CCOc1ccc(OCCC(=O)Nc2ccc3c(c2)OCO3)cc1`, the “hERG current change (%, negative = inhibition) at 10uM” value was 10.2%.
Regarding `Cc1cc(C)n(-c2cc(N3CCN(C(=O)c4cccc(Br)c4)CC3)ccc2[N+](=O)[O-])n1`, the “hERG current change (%, negative = inhibition) at 10uM” value was -67.6%.
For the compound `CCN(CC(=O)NCc1ccc(Cl)cc1)C(=O)CCC(=O)c1ccc(F)cc1`, the “hERG current change (%, negative = inhibition) at 10uM” value is on record as -61.9%.
To `Fc1ccc(-c2nnc(Cc3ccc(Cl)cc3)o2)cc1` belongs -16.7%; to `O=C(CN(C(=O)C1CSC(=O)C1)c1ccccc1F)NCc1ccc2c(c1)OCO2` (stereo not drawn), -12.4%; to `O=C(COc1ccc(S(=O)(=O)N2CCCCC2)cc1)N1CCN(Cc2ccccc2)CC1`, -32.5%.
To `CC(CCc1ccc(O)cc1)NCCc1ccc(O)c(O)c1.Cl` (stereo not drawn) belongs -13.9%.
